Only some compounds are listed: those with a hit (about 10% of all), similar ones and a draw of the others.
GPT2 inh – GPT2 alanine aminotransferase inhibition. Q8TD30. Recombinant GPT2, coupled pyruvate oxidase/HRP Amplex Red fluorescence. Potency, µM (doses to about 57.7 µM), inactives show top-dose activity change, negative = inhibition, hits mostly inhibitors. actives 0.25% (n = 100,000). AID 1671188; further: nearly all actives have a fitted effect of over 60% in size
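Inhibition is scored from Amplex Red fluorescence generated when pyruvate oxidase and HRP act on pyruvate released by GPT2. Reactions contain 10ng/uL enzyme, 250uM a-KG and 2mM L-alanine and run 30 min at room temperature.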
hNpr1 antagonist – human Npr1 receptor antagonism; P16066; HEK293 hNpr1 GloSensor cGMP, ANP-stimulated luminescence; Potency, µM (doses to about 46.3 µM), for the others: at the top dose activity change, negative = inhibition, usual class: inhibitors; actives 1.6% (n = 76,000); calls by dose curve; further: nearly all actives have a fitted effect of over 60% in size
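Compound pre-incubated 30 min at room temperature on GloSensor-loaded HEK293 cells stably carrying hNpr1 and the pGS-40F cGMP biosensor. Stimulation uses hNppA at 0.1 nM final; luminescence is taken at baseline and 20 min post-agonist.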
3T3 cytotox – NIH 3T3 cell cytotoxicity; NIH 3T3 viability, CellTiter-Glo ATP luminescence, 48-72 h; Potency, µM (doses to about 96.7 µM), without a hit: top-dose activity change, negative = cytotoxicity, usual class: inhibitors; actives 4.3% (n = 94,000); further: nearly all actives have a fitted effect of over 55% in size
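Luminescent ATP readout (CellTiter-Glo, 10 min RT) after 48 or 72 hr compound exposure of NIH 3T3 cells seeded at 400 cells/well in 1536-well format; quantitative HTS.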
HEK293 tox – cytotoxic compounds in HEK 293 cells. HEK 293 viability, ATP luminescence (CellTiter-Glo), 48-72 h. Potency, µM (titrated, usually from 115 µM), inactives show top-dose activity change, negative = cytotoxicity, actives largely listed as inhibitors. actives 6.6% (n = 94,000). AID 1345083; further: nearly all actives have a fitted effect of over 60% in size
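HEK 293 cells seeded at 250 cells/well were exposed to compound for 48 or 72 hr at 37 degree Celsius. Viability taken as ATP content by CellTiter-Glo luminescence.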
Luciferase inh – Photinus pyralis luciferase inhibition; Potency, µM (series often up to 115 µM), most hits filed as inhibitors; actives 2.5% (n = 76,000); purified P. pyralis luciferase, luminescence, biochemical; P08659; AID 1347043; further: nearly all actives have a fitted effect of over 65% in size
Target sequence (P08659 whole entry, looked up): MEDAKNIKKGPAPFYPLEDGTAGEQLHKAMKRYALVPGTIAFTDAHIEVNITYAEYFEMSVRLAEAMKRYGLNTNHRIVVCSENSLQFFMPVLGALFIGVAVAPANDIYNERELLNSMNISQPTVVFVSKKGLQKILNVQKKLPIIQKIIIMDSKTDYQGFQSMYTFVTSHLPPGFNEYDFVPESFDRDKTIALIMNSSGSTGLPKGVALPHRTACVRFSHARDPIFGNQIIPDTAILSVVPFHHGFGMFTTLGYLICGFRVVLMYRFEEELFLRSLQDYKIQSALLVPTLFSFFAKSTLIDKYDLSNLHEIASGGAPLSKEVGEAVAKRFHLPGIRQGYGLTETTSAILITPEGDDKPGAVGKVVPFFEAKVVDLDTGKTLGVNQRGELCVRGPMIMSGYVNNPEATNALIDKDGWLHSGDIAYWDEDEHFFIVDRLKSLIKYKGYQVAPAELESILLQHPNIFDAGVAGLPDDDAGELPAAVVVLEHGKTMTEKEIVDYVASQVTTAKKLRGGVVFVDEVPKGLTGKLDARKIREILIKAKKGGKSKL
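Inhibitors were tested against purified firefly luciferase in a biochemical, low-substrate format (both substrates at 10uM) and luminescence measured with a CCD imager.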
* marks the source's active call; other numbers are inactive results; i = inactive; ? = inconclusive; . = no result shown; [ ] = dose if it differs, or a comment. Unless noted, the call rests on the fitted dose curve; in most records, active means well fitted curve in the direction sought with a large enough effect; inconclusive means small, poorly fitted or top-dose-only effect, or another doubt; inactive means no such curve, though single readings can be large; an effect the other way counts as inactive or inconclusive. On the % scale 0 is the no-effect control and ±100 the full control effect; potency means the concentration at half of the fitted maximal effect.

SMILES	GPT2 inh	hNpr1 antagonist	3T3 cytotox	HEK293 tox	Luciferase inh
NC(=O)c1cccc(CN2CCC3(Cc4ccccc4N(C(=O)c4ccc(Cl)cc4)C3)C2)c1 (centres undefined)	?	.	?	35.5µM*	.
COc1ccc(CNCc2ccc(C)s2)cc1OCC(O)CN1CCCCC1 (centres undefined)	-19.4%	-3.8%	?	79.4µM*	i
CN1c2cc(C(=O)Nc3cccc(C#N)c3)ccc2C(=O)N2CCCCC21 (centres undefined)	i	10.2%	?	?	?
COc1ccc2[nH]cc(CN3CCC([C@H]4[C@@H](OC)C(=O)N4C(C)C)CC3)c2c1	-3.8%	0.4%	-5.0%	?	i
CO[C@H]1[C@H](NC(=O)c2cc(CC(C)C)no2)c2ccccc2C12CCNCC2	?	0.0%	?	?	i
Cc1csc(NC(=O)C2CC(=O)N(c3n[nH]c4ccccc34)C2)n1 (centres undefined)	-10.9%	-0.5%	-11.1%	-19.4%	i
Cc1nc(-c2ccc(Cl)cc2)n(Cc2ccccc2)c(=O)c1CCO	i	-1.5%	?	44.7µM*	i
CCc1nc2c(c(-c3ccc(Cl)cc3)n1)CN(Cc1ccc(C(F)(F)F)cc1)CC2	i	3.4%	?	89.1µM*	i
Cn1ccc2c(C(=O)NCc3cccnc3)nc(-c3cccc(O)c3)cc21	-24.5%[88.5 µM]	-20.7%[70.6 µM]	?	?	i
COC[C@@H]1[C@H](NC(=O)c2cc(-c3cccn3C)n[nH]2)[C@@H]2CCO[C@H]12	5.0%	6.5%	-23.7%	i	i
Cc1noc(-c2ccccc2Cl)c1C(=O)NCCC(c1ccccc1)c1ccccc1	4.7%	-4.9%	28.2µM*	25.1µM*	i
CCc1cccc(NC(=O)Cn2c(-c3cccc(Cl)c3)nc(C)c(CCO)c2=O)c1	i	-5.3%	?	39.8µM*	i
CCn1nccc1C(=O)N1CC(Oc2ccc(-c3nc(-c4ccccc4)no3)cc2)C1	i	4.47µM*	?	11.2µM*	?
Cc1ccsc1CN1CCC(Oc2cc(Cl)ccc2C(=O)N2CCCCC2)CC1	5.0%	1.3%	?	44.7µM*	i
COc1ccccc1CN1C[C@@H](CO)[C@H](c2ccncc2)C1	4.6%	1.9%	-20.9%	-6.8%	i
COc1ccc(-c2[nH]nc3ncc(C(=O)N4C[C@@H](C)O[C@@H](C)C4)nc23)c(C)c1	3.6%[88.5 µM]	7.7%[70.6 µM]	?	?	i
Cn1cc(CNc2ccc(-c3nc(CCCc4ccccc4)no3)cn2)cn1	0.8%[11.5 µM]	?	?	?	39.8µM*
O=C(NCCCc1ccccc1)c1n[nH]c2c1CN(C(=O)c1ccc(Cl)cc1)CC2	i	-20.3%	?	?	i
O=C(C1CC1)N1CCC2(CN[S+](=O)([O-])c3cnccc3O2)C1 (centres undefined)	i	.	i	0.5%	.
O=C(NC1CCCN(c2ccc3nnc(-c4ccccc4)n3n2)C1)c1ccccc1 (centres undefined)	.	.	28.2µM*	35.5µM*	.
CCNC(=O)O[C@@H]1CO[C@H]2[C@@H]1OC[C@@H]2NCC1CCCCC1	i	3.0%[70.6 µM]	-0.4%[174 µM]	i	i
COc1ccc(CNC(=O)C[C@@H]2C[C@@H](C(C)C)[C@H](CNC(C)=O)C=C2C)cc1	-0.4%[88.5 µM]	-4.0%[70.6 µM]	100µM*	?	i
N#Cc1cccc(CN2CCOC[C@H]2c2ncc(-c3ccc(Cl)cc3)[nH]2)c1	0.2%[88.5 µM]	?	100µM*	?	i
COc1ccc(-c2cnc3[nH]cc(CC(=O)N4CCC(OC)CC4)c3c2)cc1	i	-13.1%[70.6 µM]	?	?	22.4µM*
CN1CCN(c2cc(=O)c3ccnc(Nc4ccccn4)c3o2)CC1	4.3%[88.5 µM]	0.8%[70.6 µM]	?	-5.7%[172 µM]	i
SMILES	GPT2 inh	hNpr1 antagonist	3T3 cytotox	HEK293 tox	Luciferase inh
C[C@]12CC[C@@H]3c4ccc(O[C@@H]5O[C@H](C(=O)O)[C@@H](O)[C@H](O)[C@H]5O)cc4CC[C@H]3[C@@H]1CCC2=O	i	.	.	.	.
COc1ccc(Cl)cc1-c1ccc2c(c1)C(=O)N1CCN(C(=O)c3cccs3)C[C@@H]1C(=O)N2	-3.8%	-15.9%	-27.6%	?	i
COc1ccc(C(=O)N2CCc3nc(-c4ccccc4)nc(-c4ccc(OC)cc4)c3C2)cc1	i	2.4%	-31.7%	?	i
COC[C@@H]1CN(c2cnccn2)C[C@H]1C(=O)NCCCn1cccn1	-16.7%	-10.0%	-1.3%	0.4%	i
COC(=O)N(C)Cc1cccc(N2CCN(C(C)c3ccccc3)CC2)c1 (centres undefined)	.	.	?	44.7µM*	.
COc1ccccc1-c1cc(C(=O)Nc2ccccc2F)c2cnn(C)c2n1	.	.	-27.1%	?	.
CC(C)c1ccc(-c2nc(C3CC(=O)N(c4ccc(F)c(Cl)c4)C3)no2)cc1 (centres undefined)	i	?	?	?	i
Cn1cc(-c2cnc3[nH]cc(CC(=O)Nc4ccc(N5CCOCC5)cc4)c3c2)cn1	2.1%[88.5 µM]	4.8%[70.6 µM]	-0.9%[138 µM]	?	i
c1ccc(CCn2cnc3cccnc32)cc1	-8.5%[88.5 µM]	-1.8%[70.6 µM]	-29.0%[174 µM]	-25.6%[230 µM]	39.8µM*
Fc1ccc(CN2Cc3[nH]cnc3C[C@H]2c2nc(-c3ccccc3)no2)cc1	?	-16.3%[70.6 µM]	79.4µM*	100µM*	44.7µM*
Cc1nc(-c2ccc(F)cc2)n(Cc2ccc(F)c(F)c2)c(=O)c1CCO	i	-23.3%	?	?	i
CCOc1ccc(CC(=O)Nc2cccc(-c3nnc4n3CCCC4)c2)cc1	i	0.2%	?	?	i
Cc1nc(C)c(C(=O)NCC2Cn3cccc3C(=O)N2C)s1 (centres undefined)	i	4.3%	i	-0.2%	i
FC(F)(F)c1ccc(-c2cnc([C@@H]3COCCN3Cc3ccccn3)[nH]2)cc1	-13.3%[88.5 µM]	-5.9%[70.6 µM]	39.8µM*	56.2µM*	i
CC1(C(=O)NCc2cccc(F)c2)CCCCC(=O)N1 (centres undefined)	-0.7%	4.8%	-20.5%	-3.1%	i
COC(=O)CNC(=O)c1nc(-c2ccccc2)c2ccccn12	i	-8.2%[70.6 µM]	?	?	i
COc1cccc(-c2ccc(CN3CCCC3C(=O)NCc3ccc(C(F)(F)F)cc3)cc2)c1 (centres undefined)	-52.7%	.	?	35.5µM*	.
COc1cc(F)ccc1-c1cc2c(ccn2Cc2ccncc2)c(N2CCOCC2)n1	1.5%[88.5 µM]	-9.6%[70.6 µM]	?	79.4µM*	i
Cn1nc(C(=O)NC2CCCc3c2[nH]c2ccccc32)c2ccccc2c1=O (centres undefined)	0.6%	-17.8%	?	35.5µM*	i
COc1ccc(C(=O)N2CCCC(n3cc(-c4nc(-c5ccccc5)no4)nn3)C2)cc1 (centres undefined)	-9.6%	?	?	28.2µM*	?
CCN(C(=O)CN1C(=O)NC(c2ccc(C)cc2)C2=C1COC2=O)c1cccc(C)c1 (centres undefined)	-0.1%	1.6%	-17.8%	?	i

Screening data as filed in PubChem BioAssay.
